Screens (PubChem)
In the library only some 21% were active in any assay of this set; here they are far more common.
Shiga inhibitor = blocks Shiga toxin action in Vero cells; Vero cells, Shiga toxin protein synthesis inhibition reporter; inhibition, % at 38.7 µM; 290,000 tested, 9.2% active; AID 2315; in the data active means inhibition mostly above about 28%, no sharp cut-off; inactive means mostly below about 43%
CHX counter = counter-screen hit for Shiga toxin inhibitors, cycloheximide; cell reporter, cycloheximide protein synthesis inhibition counterscreen; 300,000 tested, 12% active; max response, %; in the data active means max response mostly above about 13%, no sharp cut-off; inactive means mostly below about 14%; further: read at 38.3 µM for the half of the compounds with a filed dose
Pf growth 48h = inhibits P. falciparum growth in the first generation, 48 h; 310,000 tested, 5.9% active; AID 504832; P. falciparum luciferase growth in erythrocytes, 48 h; Potency, µM (highest dose often 28.7 µM), most hits filed as inhibitors
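Erythrocytes infected with P. falciparum carrying an integrated firefly luciferase reporter (2% hematocrit, 0.1% parasitemia final) were exposed to compounds in RPMI 1640 with 0.5% Albumax at 37 C, 5% CO2. Growth inhibition was scored as reduced luminescence.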
HCV inh = inhibitors of hepatitis C virus infection. Huh7.5.1 HCVcc-Cre infection, luciferase reporter, 44 h. Potency, µM (top dose mostly 41.8 µM), usual class: inhibitors. 340,000 tested, 3.4% active. AID 651820
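A cell-based infection assay in which seeded cells (1,000 per well) receive test compound after 4 h, are inoculated with HCVcc-Cre at approximately 0.5 moi, and are incubated 44 h before luminescence detection.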
HCMV antiviral = human cytomegalovirus inhibition. 410,000 tested, 4.5% active. HFF cells, HCMV-luciferase reporter, 72 h; stronger effect = lower value. activity change, negative = inhibition, % at 57.5 µM; in the data active means activity change below about -60%; inconclusive means no clear call, values can overlap the other calls; inactive means above about -39%
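Luciferase read-out from HCMV-luciferase-infected HFFs (MOI 1 PFU/cell) 72 h post infection at 37C; compounds added after 16 h cell attachment; activity normalized between buffer-only basal and Salinomycin (10uM) inhibitor controls.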
Pf growth 96h = inhibits malaria parasite growth, 96 h; P. falciparum luciferase reporter growth, 96 h; 320,000 tested, 6.9% active; Potency, µM (top dose mostly 28.7 µM), hits mostly inhibitors; AID 504834
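Erythrocytes infected with luciferase-expressing P. falciparum were dispensed at 2% hematocrit and 0.05% parasitemia (final), then incubated with compounds 96 hours at 37 C in 5% CO2. Luminescence after detection reagent addition reported growth.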
Numbers stand for hits; – = inactive; ? = inconclusive; · = no result shown; [ ] = dose if it differs, or a comment. Unless noted, the call rests on the fitted dose curve; in most records, active means well fitted inhibition curve with a large enough effect; inconclusive means small, poorly fitted or top-dose-only effect, or another doubt; inactive means no such curve, though single readings can be large or run the other way.

SMILES | Shiga inhibitor | CHX counter | Pf growth 48h | HCV inh | HCMV antiviral | Pf growth 96h
NS(=O)(=O)c1ccc(NCc2cnc3ccccc3n2)cc1 | · | · | · | · | – | ·
Nc1ccccc1SCC(=O)Nc1nccs1 | – | – | – | – | – | –
CCCCC(=O)Nc1nnc(CCOC)s1 | – | – | – | – | – | –
COc1ccc2c(c1)[nH]c1c(=O)n(CC3CCCO3)cnc12 (stereo unspecified) | – | 28 | · | – | – | –
COc1cc(C(C#N)N2N=C(c3ccccc3)CC2c2ccccc2)ccc1O (stereo unspecified) | 86.9 | 29.8 | – | – | – | –
S=C(NCc1ccc(Cl)cc1)NCc1ccccn1 | – | – | – | – | – | –
Cc1ccc(NC(=S)NCc2ccc(Cl)cc2)c(OC(F)F)c1 | – | – | ? | – | – | 4.15µM
Cn1nc(C(C)(C)C)cc1C(=O)N1CCCCC1c1cc(C(=O)NCc2ccc(F)cc2)no1 (stereo unspecified) | · | · | · | · | -74.9 | ·
CN(C(=O)c1cccc(NC(=O)Cc2cccc(NC(=O)C3CCCN(C(=O)c4ccccc4)C3)c2)c1)C1CC1 (stereo unspecified) | · | · | · | –[8.37 µM] | – | ·
Fc1ccccc1C1c2cccn2CCN1C(=S)Nc1cccc(Br)c1 (stereo unspecified) | – | – | 9.3µM | – | – | –
COc1ccc(OCC(=O)Nc2cc(-c3nn(C)c(=O)c4ccccc34)ccc2OC)cc1 | – | – | ? | 8.9µM | – | ?
CC(C)=CC(=O)Nc1ccc(S(=O)(=O)Nc2ccccn2)cc1 | – | – | – | – | – | –
CC(=O)OCc1c(C)cc(C)c(/C=C(/C#N)C(N)=O)c1C | – | – | – | – | – | –
CC(=O)N1CCOc2ccc(S(=O)(=O)N3CC(C)CC(C)C3)cc21 (stereo unspecified) | – | – | – | ? | – | 9.28µM
CCOc1cc(C(=O)Nc2cc3c(cc2N2CCOCC2)n(C)c(=O)n3C)cc(OCC)c1OCC | – | – | – | – | – | 8.28µM
OCCC1CN(Cc2cccn2-c2nccs2)CCN1Cc1ccc(F)c(F)c1 (stereo unspecified) | – | – | ? | – | – | 13µM
O=C(Nc1ccc2oc(-c3cccc(F)c3)nc2c1)c1ccccc1F | – | – | – | ? | – | ·
O=C(/C=C/c1cc([N+](=O)[O-])ccc1OC(F)F)Nc1cccc(OC(F)F)c1 | – | – | ? | ? | – | 8.28µM
Cc1cccc(C(OC(=O)c2ccco2)C(=O)NCc2ccccc2)n1 (stereo unspecified) | – | – | – | – | – | –
COc1cc(OC)cc(C(=O)Nc2cc(-c3nc4cccnc4s3)ccc2C)c1 | · | · | · | · | – | ·
CCCCN1CC(COCc2ccccc2)Oc2cccc(Sc3ccc(OC)c(OC)c3)c2S1(=O)=O (stereo unspecified) | · | · | · | · | – | ·
CC(Cc1cccs1)NC(=O)Nc1ccc([N+](=O)[O-])cc1 (stereo unspecified) | 73.4 | 29.9 | – | – | ? | –
Nc1ccc(S(=O)(=O)Nc2cccc3cccnc23)cc1 | – | – | · | · | · | ·
CC(C)CN1C(=O)c2ccc(C(=O)NCc3ccccn3)cc2C1=O | – | – | – | – | – | –
C/C(=N\Nc1nc(C)cc(-c2ccccc2)n1)c1ccc(F)cc1 | – | – | ? | ? | – | –
SMILES | Shiga inhibitor | CHX counter | Pf growth 48h | HCV inh | HCMV antiviral | Pf growth 96h
Cc1cccc(NC(=O)c2ccc(COc3ccccc3)o2)n1 | 40 | 16 | – | – | – | –
CCOc1cccc(CN2CCN(c3cccc(C(F)(F)F)c3)CC2)c1O | – | – | 2.3µM | – | – | ·
Cc1cc(C)c(S(=O)(=O)NCC(c2ccco2)N2CCOCC2)c(C)c1 (stereo unspecified) | · | · | · | · | – | ·
COc1ccccc1N1CCN(Cc2nc(-c3ccc(F)cc3)oc2C)CC1 | – | – | ? | 22µM | – | ?
Cc1cccc(N2CCN(S(=O)(=O)c3c(C(=O)N4CCC(C)CC4)c(C)n(C)c3C)CC2)c1C | · | · | · | · | – | ·
CN(C)CCNCCCOc1ccccc1-c1ccccc1 | – | – | 2.62µM | · | · | –
O=S(=O)(NCc1cccs1)c1ccc(Cl)s1 | – | – | – | – | – | 7.38µM
O=C(CCN1C(=O)C2C3CCC(C3)C2C1=O)Nc1ccc(Br)cc1 (stereo unspecified) | – | 12 | – | – | – | –
O=C(CN1CCN(c2ccc(Cl)cc2)CC1)c1ccc2c(c1)OCO2 | – | – | – | – | – | –
Cc1ccc(S(=O)(=O)N2C[C@H]3C(=O)C[C@@H](c4cccc(Cl)c4)N(S(=O)(=O)c4ccc(C)cc4)[C@H]3C[C@H]2c2ccccc2)cc1 | · | · | · | · | – | ·
